Reference: PubChem BioAssay (NCI)
About 83,000 compounds went through this panel and 20% of them were active in at least one assay; those are over-represented in the sample as a whole.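 For each line, cells grew in 96-well plates with the test compound present at a single concentration for 48 hours.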 Activity calls are given as the source filed them. The calls were made as follows: active = growth percent below 10; inactive = the rest.

Legend:
Assay in all cases: NCI-60 one-dose screen, 48 h (100 = growth as untreated, 0 = no growth, -100 = all killed)
Settings in all cases: 10 µM unless noted
[1] = tested on: T-47D breast
[2] = tested on: BT-549 breast
[3] = tested on: MDA-MB-435 melanoma
[4] = tested on: SW-620 colon
[5] = tested on: MCF7 breast
[6] = tested on: HCT-116 colon
[7] = tested on: HCC-2998 colon
[8] = tested on: KM12 colon

Measured: growth

CCOc1cccc(/C=N/NC(=O)c2cccc(Nc3ccnc(C(F)(F)F)c3)c2)c1O
inactive: [1] 27.6% | [2] 48.5% | [3] 34.4% | [4] 36.6% | [5] 17.4% | [6] 13% | [7] 43.5% | [8] 38.9%

CCOC(=O)c1c(C)nc2ccccc2c1/C=C/c1cccs1
inactive: [1] 17.4% | [2] 77.4% | [3] 88.7% | [4] 91.9% | [5] 39.5% | [6] 61.3% | [7] 79.4% | [8] 77.8%

O=C(Nc1ccc(Br)cc1)C1=NCCCCN1
inactive: [1] 71.3% | [2] 87.5% | [3] 75.3% | [4] 67.3% | [5] 81% | [6] 80.2% | [7] 106% | [8] 75.6%

CC(=O)c1sc2sc(C(C)=O)c(C)c2c1C
inactive: [1] 89% | [2] 105% | [3] 102% | [4] 102% | [5] 73.1% | [6] 83.1% | [7] 102% | [8] 107%

C[C@]1(O)CC(=O)[C@]2(O)C3=C(C=C[C@]2(O)C1)C(=O)c1c(O)cccc1C3=O
active: [1] -45.5% | [3] -79.8% | [4] -55.5% | [5] -60.2% | [6] -32.1%
inactive: [2] 45.2% | [7] 94.7% | [8] 77.8%

CCN(CC)c1ccc(CNc2cc(C)nc3ccccc23)cc1
inactive: [1] 39% | [2] 71.6% | [3] 65.7% | [4] 76.9% | [5] 39.2% | [6] 52.1% | [7] 42.1% | [8] 71.9%

Oc1c(CN2CCC(N3CCCCC3)CC2)cc(Cc2cc(CN3CCC(N4CCCCC4)CC3)c(O)c3ncccc23)c2cccnc12
inactive: [2] 27% | [4] 29.1% | [6] 13% | [7] 32.9% | [8] 21.7%
active: [1] 7.31% | [3] -13.1% | [5] 6.62%

Ic1ccccc1I
inactive: [1] 107% | [2] 115% | [3] 111% | [4] 108% | [5] 91.5% | [6] 98.5% | [7] 98.2% | [8] 104%

CO[C@H](C(=O)[C@@H](O)[C@@H](C)O)[C@@H]1Cc2cc3cc(O[C@H]4C[C@@H](O[C@H]5C[C@@H](O)[C@H](O)C(C)O5)[C@H](O)C(C)(O)O4)cc(O)c3c(O)c2C(=O)[C@H]1O[C@H]1C[C@@H](O[C@H]2C[C@@H](O[C@H]3C[C@@H](OC)[C@H](O)C(C)O3)[C@@H](O)C(C)O2)[C@H](O)C(C)O1 (some centres not stated)
active: [2] 4.37% | [5] 6.89% | [6] 6.03%
inactive: [1] 13.5% | [3] 24.8% | [4] 34% | [7] 39.9% | [8] 14.9%

C=C(C)[C@@H]1CC[C@]2(COC(C)=O)CC[C@]3(C)[C@H](CC[C@@H]4[C@@]5(C)CCCN(C(C)=O)C(C)(C)[C@@H]5CC[C@]43C)[C@@H]12
inactive: [1] 10.9% | [2] 88.6% | [5] 19.7%
active: [3] 4.85% | [4] -53.9% | [6] -35.7% | [7] -28.8% | [8] 5.81%

CCn1c(-c2cc3c([nH]c4ccccc43)c(-c3cccc(O)c3)n2)n[nH]c1=S
active: [3] -24.2%
inactive: [1] 11.7% | [2] 26.7% | [4] 62.8% | [5] 32.6% | [6] 48.2% | [7] 68.3% | [8] 28.4%

CNCc1cccc2c1OCCOCCOCCNS(=O)(=O)c1ccc(cc1)-c1cnc(N)c(n1)C(=O)N2
active: [6] 7.19%
inactive: [1] 70.4% | [2] 28.3% | [3] 35.1% | [4] 15.5% | [5] 11.8% | [7] 21.7% | [8] 20.2%

N#CC1=C(N)Oc2ccc3ccccc3c2C1c1ccc([N+](=O)[O-])cc1 (configuration not stated)
active: [3] -51.3%
inactive: [1] 82.5% | [2] 91.7% | [4] 100% | [5] 66% | [7] 107% | [8] 95.5%

O=C(N=Nc1c(O)[nH]c2ccccc12)Nc1ccc(F)cc1
inactive: [1] 66.2% | [2] 89.6% | [3] 98.3% | [4] 89.4% | [5] 71.3% | [7] 100% | [8] 85.5%

Oc1c(CN2CCOCC2)cc(COCc2ccccc2)c2cccnc12
active: [5] 9.26%
inactive: [1] 10.4% | [2] 36.4% | [3] 46.8% | [4] 28.9% | [7] 54.2% | [8] 35.6%
